Laboratory results taken from PubChem BioAssay (NCATS).
Inconclusive results are not listed. A call without a number means that no potency is given here. Calls of active or inactive are those of the source. Unless noted, calls come from the whole dose curve; as a rule, active = well fitted curve in the direction sought with a large enough effect; inconclusive = small, poorly fitted or top-dose-only effect, or another doubt; inactive = no such curve, though single readings can be large; an effect the other way counts as inactive or inconclusive.

Experiments:
[1] = qHTS for Inhibitors of the Functional Ribonucleoprotein Complex (vRNP) of Lassa (LASV) Arenavirus: LASV Primary Screen - GLuc reporter signal (AID 1347082; calls by dose curve; tested in HEK293 reporter line; note: nearly all actives have a fitted effect of over 60% in size)
[2] = qHTS for Inhibitors of the Functional Ribonucleoprotein Complex (vRNP) of Lassa (LASV) Arenavirus: Viability assay - alamar blue signal for LASV Primary Screen (AID 1347083; calls by dose curve; tested in HEK293 reporter line; note: nearly all actives have a fitted effect of over 80% in size)
[3] = molecular target: Nucleoprotein (Lymphocytic choriomeningitis virus (strain Armstrong)) (UniProt P09992); assay: qHTS for Inhibitors of the Functional Ribonucleoprotein Complex (vRNP) of Lymphocytic Choriomeningitis Arenaviruses (LCMV): LCMV Primary Screen - GLuc reporter signal (AID 1347086; calls by dose curve; note: nearly all actives have a fitted effect of over 70% in size)
[4] = qHTS of pediatric cancer cell lines to identify multiple opportunities for drug repurposing: Primary screen for TC32 cells (AID 1347089); note: nearly all actives have a fitted effect of over 60% in size
How it was run: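 TC32 cells, 500-1,000/well in growth medium, compound-treated 48 h at 37 °C; viability from CellTiter-Glo luminescence. Primary screen: MIPE 11-point (0.78 nM–46 µM final), NPC 8-point (0.59 nM–46 µM final); confirmatory at 11-point dilutions.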

[5] = qHTS of pediatric cancer cell lines to identify multiple opportunities for drug repurposing: Primary screen for DAOY cells (AID 1347090); note: nearly all actives have a fitted effect of over 55% in size
How it was run: (§1)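 Viability measured as metabolically active cells via CellTiter-Glo luminescence following 48 hours of compound exposure, 11-point dilutions in confirmatory testing. 500-1,000 cells/well plated 5 hours before dosing; controls were DMSO and 2.3 µM bortezomib.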

[6] = qHTS of pediatric cancer cell lines to identify multiple opportunities for drug repurposing: Primary screen for SJ-GBM2 cells (AID 1347091)
How it was run: as §1

[7] = qHTS of pediatric cancer cell lines to identify multiple opportunities for drug repurposing: Primary screen for A673 cells (AID 1347092); note: nearly all actives have a fitted effect of over 45% in size
How it was run: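 A673 cells (500-1,000 cells/well) were treated 48 hours at 37 degrees C with compounds at 11-point (0.78 nM to 46 µM) or 8-point (0.59 nM to 46 µM) dilutions. Viability read by CellTiter-Glo luminescence; concentration-response curves fitted.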

[8] = qHTS of pediatric cancer cell lines to identify multiple opportunities for drug repurposing: Primary screen for NB-EBc1 cells (AID 1347095)
How it was run: (§2)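 500-1,000 cells/well; 5 h pre-incubation 37 °C/5% CO2; compound pinned; 48 h; CellTiter-Glo, 15 min RT; luminescence. MIPE 11-pt from 0.78 nM, NPC 8-pt from 0.59 nM final. Bortezomib 2.3 µM final as positive control.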

[9] = qHTS of pediatric cancer cell lines to identify multiple opportunities for drug repurposing: Primary screen for U-2 OS cells (AID 1347096); note: nearly all actives have a fitted effect of over 50% in size
How it was run: (§3)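 Viability after 48 h compound treatment at 37C, 500-1,000 cells/well, read as ATP luminescence with CellTiter-Glo. Primary screens used 11-point (MIPE, 0.78 nM-46 µM) or 8-point (NPC, 0.59 nM-46 µM) final concentrations; follow-up screens used 11-point dilutions.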

[10] = qHTS of pediatric cancer cell lines to identify multiple opportunities for drug repurposing: Primary screen for NB1643 cells (AID 1347099); note: nearly all actives have a fitted effect of over 50% in size
How it was run: as §2

[11] = qHTS of pediatric cancer cell lines to identify multiple opportunities for drug repurposing: Primary screen for LAN-5 cells (AID 1347100)
How it was run: as §3

[12] = qHTS of pediatric cancer cell lines to identify multiple opportunities for drug repurposing: Primary screen for SK-N-MC cells (AID 1347093)
How it was run: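 Metabolically active cells were quantified by ATP-dependent luminescence (CellTiter-Glo, 15 min at room temperature) following 48 h treatment. Cells had been plated at 500-1,000 per well and settled for 5 h beforehand.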

[13] = qHTS of pediatric cancer cell lines to identify multiple opportunities for drug repurposing: Primary screen for Saos-2 cells (AID 1347097); note: nearly all actives have a fitted effect of over 40% in size
How it was run: as §2

[14] = qHTS of pediatric cancer cell lines to identify multiple opportunities for drug repurposing: Primary screen for SK-N-SH cells (AID 1347098); note: nearly all actives have a fitted effect of over 65% in size
How it was run: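 Cells (500-1,000/well) rested 5 h, then received compounds for 48 h; metabolically active cells were measured by CellTiter-Glo luminescence. Final concentrations spanned up to 46 µM (MIPE, 11-point) or 0.59 nM-46 µM (NPC, 8-point) in primary screens, 11-point in follow-ups.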

[15] = qHTS for Inhibitors of the Functional Ribonucleoprotein Complex (vRNP) of Lymphocytic Choriomeningitis Arenaviruses (LCMV): Viability assay - alamar blue signal for LCMV Primary Screen (AID 1347085; calls by dose curve; tested in HEK293 reporter line; note: nearly all actives have a fitted effect of over 80% in size)
[16] = qHTS of pediatric cancer cell lines to identify multiple opportunities for drug repurposing: Primary screen for BT-37 cells (AID 1347094)
How it was run: as §2
Potency is the fitted concentration of half-maximal effect.

Sequence of Nucleoprotein (Lymphocytic choriomeningitis virus (strain Armstrong)) (P09992 whole entry, looked up): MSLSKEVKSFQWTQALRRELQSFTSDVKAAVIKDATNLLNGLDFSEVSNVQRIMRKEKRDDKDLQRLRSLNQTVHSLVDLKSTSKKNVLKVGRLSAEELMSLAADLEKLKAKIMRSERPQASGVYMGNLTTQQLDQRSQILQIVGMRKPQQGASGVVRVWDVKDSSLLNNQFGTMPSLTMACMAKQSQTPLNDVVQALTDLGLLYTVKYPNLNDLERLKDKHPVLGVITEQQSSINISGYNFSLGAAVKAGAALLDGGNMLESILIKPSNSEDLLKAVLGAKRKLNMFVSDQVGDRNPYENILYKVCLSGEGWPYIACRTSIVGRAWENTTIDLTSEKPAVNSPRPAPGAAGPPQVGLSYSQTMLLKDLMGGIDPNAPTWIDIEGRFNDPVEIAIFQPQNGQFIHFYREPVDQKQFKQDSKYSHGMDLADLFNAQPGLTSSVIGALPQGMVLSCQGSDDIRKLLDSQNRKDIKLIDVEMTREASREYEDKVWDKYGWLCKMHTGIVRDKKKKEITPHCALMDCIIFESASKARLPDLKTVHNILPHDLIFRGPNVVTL

## CC(C)C[C@H](NC(=O)CNC(=O)c1cc(Cl)ccc1Cl)B(O)O
[1]
  Potency: 7.69 µM (active)
[2]
  Potency: 1.53 µM (active)
[3]
  Potency: 3.06 µM (active)

## c1cc2ccc3cccc4ccc(c1)c2c34
[1]
  Potency: inactive
[2]
  Potency: inactive
[3]
  Potency: inactive
[4]
  Potency: inactive
[5]
  Potency: inactive
[6]
  Potency: inactive
[7]
  Potency: inactive
[8]
  Potency: inactive
[9]
  Potency: inactive
[10]
  Potency: inactive
[11]
  Potency: inactive

## O=[N+]([O-])c1cc([N+](=O)[O-])c2ccccc2c1
[1]
  Potency: inactive
[2]
  Potency: inactive
[3]
  Potency: inactive
[4]
  Potency: inactive
[5]
  Potency: inactive
[6]
  Potency: inactive
[7]
  Potency: inactive
[12]
  Potency: 10.9 µM (active)
[9]
  Potency: inactive
[13]
  Potency: inactive
[14]
  Potency: inactive
[10]
  Potency: inactive
[11]
  Potency: inactive

## O=C(NCC1CCOCC1)c1cnc(Nc2ccc(Cl)cc2Cl)nc1C(F)(F)F
[1]
  Potency: inactive
[2]
  Potency: inactive
[15]
  Potency: inactive
[3]
  Potency: inactive
[4]
  Potency: inactive
[7]
  Potency: 18.7 µM (active)
[12]
  Potency: 3.32 µM (active)
[9]
  Potency: inactive
[14]
  Potency: 6.07 µM (active)
[10]
  Potency: 9.35 µM (active)

## Nc1nc(-c2nn(Cc3ccccc3F)c3ncccc23)nc(N)c1N1CCOCC1
[1]
  Potency: inactive
[2]
  Potency: inactive
[3]
  Potency: inactive

## Cn1cc(-c2ccc3nnc(Sc4ccc5ncccc5c4)n3n2)cn1
[1]
  Potency: inactive
[2]
  Potency: inactive
[3]
  Potency: inactive

## O=C(O)c1ccc(-c2cc3cccnc3c(-c3ccc4nonc4c3)n2)cc1
[1]
  Potency: inactive
[2]
  Potency: inactive
[3]
  Potency: inactive

## O=C1C=CC[C@@H]2[C@H]3CCCN4CCC[C@@H](CN12)[C@@H]34
[1]
  Potency: inactive
[2]
  Potency: inactive
[15]
  Potency: inactive
[3]
  Potency: inactive
[9]
  Potency: inactive
[13]
  Potency: inactive

## COC1=C[C@@H]2[C@@H]3Cc4ccc(OC)c(O)c4[C@]2(CCN3C)CC1=O
[1]
  Potency: 19.3 µM (active)
[2]
  Potency: 19.3 µM (active)
[15]
  Potency: 21.7 µM (active)
[3]
  Potency: 6.11 µM (active)
[4]
  Potency: inactive
[7]
  Potency: 1.48 µM (active)
[12]
  Potency: 13.2 µM (active)
[8]
  Potency: 20.9 µM (active)
[9]
  Potency: inactive
[13]
  Potency: inactive
[14]
  Potency: 6.07 µM (active)
[10]
  Potency: 5.9 µM (active)

## O=S(=O)(c1ccc(Cl)cc1)c1ccc(Cl)cc1
[1]
  Potency: inactive
[2]
  Potency: inactive
[15]
  Potency: inactive
[3]
  Potency: inactive
[4]
  Potency: inactive
[7]
  Potency: inactive
[9]
  Potency: inactive
[11]
  Potency: inactive

## COc1ccc(CC2NCCc3cc(OC)c(OC)cc32)cc1OC (stereo not given)
[1]
  Potency: inactive
[2]
  Potency: inactive
[3]
  Potency: inactive
[4]
  Potency: inactive
[5]
  Potency: inactive
[6]
  Potency: inactive
[16]
  Potency: inactive
[8]
  Potency: inactive
[9]
  Potency: inactive
[13]
  Potency: inactive
[14]
  Potency: inactive
[11]
  Potency: inactive

## COC(=O)[C@]12CCC(C)(C)C[C@@H]1[C@@H]1C(=O)C=C3[C@@]4(C)C=C(C#N)C(=O)C(C)(C)[C@@H]4CC[C@@]3(C)[C@]1(C)CC2
[1]
  Potency: 4.85 µM (active)
[2]
  Potency: 3.43 µM (active)
[3]
  Potency: 2.17 µM (active)

## COc1cc(Nc2ncc(F)c(Nc3ccc4c(n3)NC(=O)C(C)(C)O4)n2)cc(OC)c1OC
[1]
  Potency: inactive
[2]
  Potency: inactive
[3]
  Potency: inactive

## COc1cc2c(cc1OC)[C@@H]1C(=O)c3ccc4c(c3O[C@@H]1CO2)C=CC(C)(C)O4
[1]
  Potency: 0.153 µM (active)
[2]
  Potency: 1.93 µM (active)
[3]
  Potency: 0.243 µM (active)

## CCOP(=O)(OCC)C(C)NC(=O)N(CCCl)N=O (stereo not given)
[1]
  Potency: inactive
[2]
  Potency: inactive
[15]
  Potency: inactive
[3]
  Potency: inactive
[4]
  Potency: inactive
[7]
  Potency: inactive
[12]
  Potency: inactive
[9]
  Potency: inactive
[13]
  Potency: inactive
[14]
  Potency: inactive
[10]
  Potency: inactive
[11]
  Potency: inactive

## CC[C@H](CO)Nc1nc(NCc2ccccc2)c2ncn(C(C)C)c2n1
[1]
  Potency: inactive
[2]
  Potency: 15.3 µM (active)
[3]
  Potency: inactive

## Cc1ccccc1-n1c(Cn2cnc3c(N)ncnc32)nc2cccc(C)c2c1=O
[1]
  Potency: 8.63 µM (active)
[2]
  Potency: 1.53 µM (active)
[15]
  Potency: 1.93 µM (active)
[4]
  Potency: 1.31 µM (active)
[5]
  Potency: 1.48 µM (active)
[6]
  Potency: 0.187 µM (active)
[7]
  Potency: 0.59 µM (active)
[12]
  Potency: 0.0209 µM (active)
[16]
  Potency: 3.85 µM (active)
[8]
  Potency: 0.743 µM (active)
[9]
  Potency: 14.8 µM (active)
[13]
  Potency: 0.132 µM (active)
[14]
  Potency: 8.57 µM (active)
[10]
  Potency: 0.59 µM (active)
[11]
  Potency: 0.264 µM (active)

## CC[C@H]1C=CC=CC[C@@H](C)[C@H](O)[C@@](C)(O)C(=O)[C@@H](C)[C@H](O)[C@@H](C)C(=O)[C@@H](C)[C@H](O)[C@@H](C)C=CC(=O)O[C@@H]2[C@@H](C)[C@H](CC1)O[C@]1(CC[C@H](C)[C@H](C[C@@H](C)O)O1)[C@H]2C
[1]
  Potency: 0.137 µM (active)
[2]
  Potency: 0.0863 µM (active)
[15]
  Potency: 0.0968 µM (active)
[3]
  Potency: 0.0769 µM (active)
[5]
  Potency: 0.0037 µM (active)
[6]
  Potency: 0.264 µM (active)
[12]
  Potency: 0.0033 µM (active)
[8]
  Potency: 0.0132 µM (active)
[14]
  Potency: inactive
[11]
  Potency: 18.7 µM (active)

## CCn1c(-c2nonc2N)nc2cnc(Oc3cccc(NC(=O)c4ccc(OCCN5CCOCC5)cc4)c3)cc21
[1]
  Potency: 15.3 µM (active)
[2]
  Potency: 12.2 µM (active)
[3]
  Potency: 17.2 µM (active)

## CCN1CCN(C(=O)Cc2ccc(Nc3ncc(F)c(Nc4ccc(C(=O)Nc5ccccc5Cl)cc4)n3)cc2)CC1
[1]
  Potency: inactive
[2]
  Potency: 4.32 µM (active)
[15]
  Potency: 6.85 µM (active)
[6]
  Potency: 2.35 µM (active)
[7]
  Potency: 2.96 µM (active)
[12]
  Potency: 5.26 µM (active)
[16]
  Potency: 12.2 µM (active)
[8]
  Potency: 5.26 µM (active)
[9]
  Potency: 7.43 µM (active)
[13]
  Potency: 4.69 µM (active)
[10]
  Potency: 5.9 µM (active)
[11]
  Potency: 0.469 µM (active)

## CCO/N=C(\CC)C1=C(O)CC(c2c(C)cc(C)cc2C)CC1=O (stereo not given)
[1]
  Potency: inactive
[2]
  Potency: inactive
[15]
  Potency: inactive
[3]
  Potency: inactive
[4]
  Potency: inactive
[7]
  Potency: inactive
[16]
  Potency: inactive
[8]
  Potency: inactive
[9]
  Potency: inactive
[11]
  Potency: inactive

## CC(=O)O[C@@]12CO[C@H]1C[C@H](O)[C@@]1(C)C(=O)[C@H](O)C3=C(C)[C@@H](O)C[C@@](O)([C@@H](OC(=O)c4ccccc4)[C@@H]21)C3(C)C
[1]
  Potency: inactive
[2]
  Potency: 13.7 µM (active)
[15]
  Potency: 21.7 µM (active)
[4]
  Potency: 9.3 µM (active)
[5]
  Potency: 18.7 µM (active)
[6]
  Potency: 1.48 µM (active)
[7]
  Potency: 1.48 µM (active)
[12]
  Potency: 1.32 µM (active)
[8]
  Potency: 2.09 µM (active)
[9]
  Potency: inactive
[13]
  Potency: 2.64 µM (active)
[10]
  Potency: inactive
[11]
  Potency: 2.64 µM (active)

## Nc1cc(C(F)(F)F)c(-c2cc(N3CCOCC3)nc(N3CCOCC3)n2)cn1
[1]
  Potency: 1.93 µM (active)
[2]
  Potency: 1.22 µM (active)
[3]
  Potency: 0.685 µM (active)

## CCCCCC[C@H]1C(=O)O[C@H](C)[C@H](NC(=O)c2cccc(NC=O)c2O)C(=O)O[C@@H](C)[C@@H]1OC(=O)CC(C)C
[1]
  Potency: 1.09 µM (active)
[2]
  Potency: 4.32 µM (active)
[15]
  Potency: 4.85 µM (active)
[3]
  Potency: 1.22 µM (active)
[6]
  Potency: 0.187 µM (active)
[7]
  Potency: 0.296 µM (active)
[12]
  Potency: 0.0469 µM (active)
[8]
  Potency: 0.0235 µM (active)
[9]
  Potency: inactive
[13]
  Potency: 11.8 µM (active)
[10]
  Potency: 23.5 µM (active)
